Results filed as inconclusive are left out. A number with no mark means an inactive call. Calls come from the whole dose curve; as a rule, active = well fitted cell-killing curve with a large enough effect; inconclusive = small, poorly fitted or top-dose-only effect; inactive = flat fitted curve, though single readings scatter.

The nature of the assay: Cell Viability - LYMP2-011 (AID 969).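 Note: 0% = DMSO only and full inhibition = 92 µM tetraoctylammonium bromide; nearly all actives have a fitted effect of over 60% in size.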 Particulars: LYMP2-011 lymphoblastoid cells viability; series mostly up to 92.2 µM; viability change, negative = cytotoxic: at the top concentration. An excerpt: NIH Chemical Genomics Center [NCGC]
NIH Molecular Libraries Screening Centers Network [MLSCN]
National Institutes of Environmental Health Sciences [NIEHS]
National Toxicology Program [NTP]
We have developed a 1536-well cell-based assay for quantitative high throughput screening (qHTS) against a number of cell lines to determine in vitro cytotoxicity of small molecules. This particular assay uses a human lymphoblastoid cell line (LYMP2-011) purchased from Coriell Institute for Medical Research.
NCGC Assay Protocol Summary:
The CellTiter-Glo luminescent cell viability assay (Promega) is a homogeneous method to measure the number of viable cells in culture. The end point readout of this assay is based on quantitation of intracellular ATP, an indicator of metabolic activity, using the luciferase reaction. Luciferase catalyzes the oxidation of beetle Luciferin to oxyluciferin and light in the presence of ATP. The luminescent signal is proportional to amount of ATP present.
Using the CellTiter-Glo luminescent cell viability assay, the amount of cellular ATP was measured in the lymphoblastoid cell line with complete culture medium following compound treatment for 24 hours. The assay was performed in opaque white Kalypsys 1536-well plates. In the screen, tetraoctylammonium bromide was used as positive control. Library compounds were measured for their ability to cause acute toxicity in the cell line, as reflected by a decrease in intracellular ATP levels, in a concentration-dependent manner. […] AC50 values were determined from concentration-response data modeled with the standard Hill equation.
qHTS protocol for CellTiter Glo lymphoblastoid cellular assay
[Step] [Parameter] [Value] [Description]
1. Reagent; 5 uL; 2500 lymphoblastoid cells/well
2. Time; 5 hr; 37 C incubation
4. Controls; 23 nL; Tetraoctylammonium bromide 6.4pM to 92 uM
5. Time; 24 hr; 37 C incubation
6. Reagent; 5 uL; CellTiter Glo reagent
7. Time; 30 min; Room Temperature
8. Detection; Luminescence; Viewlux plate reader
Keywords: cell viability, cytotoxicity, lymphoblastoid cell line, luminescence, NTPHTS, NTPHTS_NCGC, NIEHS, DSSTox, MLSMR, MLSCN, NIH Roadmap, qHTS, NCGC
On to `C/C=C/c1ccc(O)c(OC)c1`, for which the “viability change, negative = cytotoxic” value is -8.39%.

For `NC(=O)c1ccccc1O`, the “viability change, negative = cytotoxic” value was 1.75%.

In the case of `NCCNc1cccc2ccccc12`, the “viability change, negative = cytotoxic” value was -17.2%.

With `COc1ccc(C(Cl)=C(c2ccc(OC)cc2)c2ccc(OC)cc2)cc1`, the “viability change, negative = cytotoxic” value was -12.8%.

Consider `COc1ccc(C(=O)c2ccccc2)c(O)c1`, for which the “viability change, negative = cytotoxic” value is 4.04%.

As for `O=C(O)c1ccc(S(=O)(=O)N(Cl)Cl)cc1`, the “viability change, negative = cytotoxic” value is 1.32%.

`CCOc1ccc(NC(C)=O)cc1`: the “viability change, negative = cytotoxic” value was -1.68%.

Regarding `CCCCC(CC)COC(=O)c1ccc(N(C)C)cc1` (stereo not drawn), the “viability change, negative = cytotoxic” value is 1.53%.

With `OC[C@H]1O[C@@H]2O[C@H]3[C@H](O)[C@@H](O)[C@@H](O[C@H]4[C@H](O)[C@@H](O)[C@@H](O[C@H]5[C@H](O)[C@@H](O)[C@@H](O[C@H]6[C@H](O)[C@@H](O)[C@@H](O[C@H]7[C@H](O)[C@@H](O)[C@@H](O[C@H]8[C@H](O)[C@@H](O)[C@@H](O[C@H]1[C@H](O)[C@H]2O)O[C@@H]8CO)O[C@@H]7CO)O[C@@H]6CO)O[C@@H]5CO)O[C@@H]4CO)O[C@@H]3CO`, the “viability change, negative = cytotoxic” value is -1.72%.

For the molecule `C=C[C@H]1CN2CC[C@H]1C[C@@H]2[C@@H](O)c1ccnc2ccc(OC)cc12`, the “viability change, negative = cytotoxic” value was -9.98%.

For `COc1cc([C@H]2Oc3cc([C@H]4Oc5cc(O)cc(O)c5C(=O)[C@@H]4O)ccc3O[C@@H]2CO)ccc1O`, the “viability change, negative = cytotoxic” value was 1%.

With `CCOc1ccccc1C(N)=O`, the “viability change, negative = cytotoxic” value was -0.0926%.

As to `CCCN(CCC)S(=O)(=O)c1ccc(C(=O)O)cc1`, the “viability change, negative = cytotoxic” value was -4.78%.

For the origin of these results see PubChem BioAssay (NCATS).
